ATG4B inhibitor = ATG4B (human) cysteine protease inhibition. 340,000 tested, 0.51% active. ATG4B cleavage of LC3-PLA2, NBD-HPC fluorescence, 1 h. Q9Y4P1. inhibition, % at 8.33 µM; in the data active = inhibition above about 40%
PP1 inh = counter-screen for PP5 inhibitors: inhibitors of human PP1-alpha | P62136 | purified PP1alpha, OMFP fluorescence | inhibition, % at 6.7 µM | 320,000 tested, 0.9% active | AID 2235;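 active = inhibition above the mean inhibition of all tested compounds plus 3 SD, computed separately for each screening campaign, cut at about 15% in these data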
H9c2 protect = myocardial damage modulation in H9c2 cells; H9c2 cardiomyocytes, H2O2 injury protection, ATPLite, 2 h; protection from H2O2 cell death, % at 20 µM; 360,000 tested, 0.63% active; AID 588492;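 active = compounds giving at least 50% protection of heart cells from peroxide-induced death in the single-dose screen, raw or plate-pattern-corrected value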;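 note: 0% = DMSO wells with peroxide and 100% = DMSO wells without peroxide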
PP5 primary = blocks human protein phosphatase 5 activity; purified PP5c, OMFP substrate fluorescence; inhibition, % at 6.7 µM; 320,000 tested, 0.18% active;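 active = inhibition above the campaign's mean inhibition across all tested compounds plus 3 SD, cut at about 9.5% in these data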;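 note: 0% = DMSO only and 100% = 100 µM cantharidin control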
Target sequence (P53041 whole entry, looked up): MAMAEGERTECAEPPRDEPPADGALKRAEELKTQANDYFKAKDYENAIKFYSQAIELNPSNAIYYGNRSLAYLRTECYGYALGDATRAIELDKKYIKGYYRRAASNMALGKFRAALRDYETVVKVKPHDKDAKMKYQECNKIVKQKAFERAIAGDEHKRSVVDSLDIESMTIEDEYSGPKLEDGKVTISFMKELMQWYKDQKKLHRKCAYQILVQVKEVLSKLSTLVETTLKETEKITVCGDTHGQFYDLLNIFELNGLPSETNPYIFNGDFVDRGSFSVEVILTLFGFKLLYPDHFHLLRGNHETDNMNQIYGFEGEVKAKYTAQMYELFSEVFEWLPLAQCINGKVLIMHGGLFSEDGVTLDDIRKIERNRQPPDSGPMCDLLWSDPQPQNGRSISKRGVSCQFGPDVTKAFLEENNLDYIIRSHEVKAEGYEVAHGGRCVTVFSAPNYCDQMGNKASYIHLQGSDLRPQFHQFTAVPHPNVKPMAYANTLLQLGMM
* hit, by the source's call; x = not tested or not shown; ! = not confirmed by another sample. Most compounds without a hit are left out; they make up all but 1.9% or so of the library.

SMILES | ATG4B inhibitor | PP1 inh | H9c2 protect | PP5 primary
CCOC(=O)C1(CCOc2ccccc2)CCN(C(=O)CCSC)CC1 | 3 | 0 | 2 | -2
CC(=O)Nc1ccc(C(=O)Nc2nc(-c3ccccn3)cs2)cc1 | -1 | 4 | 70* | -5
Cc1ccc(F)c(Cn2cnc3c(cnn3C(C)(C)C)c2=O)c1Cl | 27 | 6 | -8 | 1
CCN(CC)c1ccc(NC(=O)CCN2C(=O)c3ccccc3S2(=O)=O)c(C)c1 | -8 | 4 | -1 | 1
Cc1ccc(NC(=O)c2cc(=O)c3ccccc3o2)cc1S(=O)(=O)N1CCOCC1 | -4 | -2 | 60* | 0
COc1ccccc1P(=O)(Cc1ccccc1[N+](=O)[O-])c1ccccc1 (centres undefined) | -5 | 1 | 2 | -3
CC(OC(=O)/C(C#N)=C/c1ccc(N(C)C)cc1)C(=O)N(C)Cc1ccccc1 (centres undefined) | 2 | 1 | -14 | 2
O=C(CCc1ccccc1)Nc1nnc(-c2ccc3c(c2)CCCC3)o1 | 0 | 20* | 14 | -1
O=C(C[n+]1cnn(CC(=O)c2ccc(Cl)cc2Cl)c1)c1ccc([N+](=O)[O-])cc1 | -6 | 17* | -2 | 3
CN(C)S(=O)(=O)c1cccc(NC(=O)c2ccc(COc3ccccc3)cc2)c1 | -3 | 0 | -16 | 3
O=C(/C=C/c1ccco1)N(Cc1ccccc1F)C1CCS(=O)(=O)C1 (centres undefined) | 3 | -3 | -4 | 1
CN(C)c1ccc(C(C(=O)NCc2ccccc2)N(Cc2ccco2)C(=O)c2snc(C(N)=O)c2N)cc1 (centres undefined) | 14 | 2 | 78* | 2
CC(OC(=O)CCc1nc2ccccc2c(=O)[nH]1)C(=O)Nc1ccc2c(c1)OCO2 (centres undefined) | -5 | -4 | 50* | 1
Cc1ccc2nc3sc(C(=O)N4CCCc5ccccc54)c(N)c3cc2c1 | 34 | -4 | 7 | 0
Cc1c(C(=O)N/N=C/c2ccc(O)c(Br)c2)sc(N)c1C#N | 8 | -2 | 70* | 1
COc1ccc(CN2CCN(C(=O)c3ccccc3C(=O)c3ccccc3)CC2)cc1OC | -1 | x | -6 | x
COc1cccc(/C=N/NC(=O)c2cc(-c3ccccn3)nc3ccccc23)c1O | -2 | 14 | 58* | 0
Cc1c(Cl)c([N+](=O)[O-])nn1CCCC(=O)Nc1cccnc1 | -2 | 2 | 14 | 0
CCOc1ccc(N(CC(=O)N/N=C(\C)c2cccc(NC(C)=O)c2)S(=O)(=O)c2ccccc2)cc1 | -8 | -5 | 9 | 1
C/C(=N\NC(=O)CN(c1ccccc1)S(C)(=O)=O)c1ccccc1O | -11 | -3 | 59* | 1
CC(=O)Nc1cc(-c2cccc(C(=O)N(C)C)c2)cn2c(-c3ccc(C(C)=O)cc3)cnc12 | x | x | 55* | x
CCCNC(=O)C1(C)CCN1C(=O)Cc1ccc(C(C)(C)C)cc1 (centres undefined) | x | x | 2 | x
Cc1nn(-c2ccccn2)c2nc(-c3cccs3)cc(C(=O)NCc3ccco3)c12 | -15 | 17* | 16 | 3
Cc1cccc(Oc2nc(-c3ccccn3)nc3ccccc23)c1 | 37 | 15 | -3 | 3
Cc1cc(C(=O)CN2C(=O)C(=O)N(Cc3ccco3)C2=O)c(C)n1CCc1ccc(F)cc1 | -4 | 17* | -7 | 5
SMILES | ATG4B inhibitor | PP1 inh | H9c2 protect | PP5 primary
CC(C)(C)NC(=O)c1cc(NC(=O)c2cccs2)cc(NC(=O)c2cccs2)c1 | -18 | 2 | 63* | 3
O=C(Cc1n[nH]c(=O)c2ccccc12)OCC(=O)c1ccc(F)c(F)c1 | -4 | -5 | 27 | 2
CCc1c(C)nc(Nc2nc(C)c3cc(OC)ccc3n2)[nH]c1=O | -13 | -2 | 20 | -1
COc1ccc(OC(C)C(=O)Nc2ccc([N+](=O)[O-])cc2)cc1 (centres undefined) | -3 | -3 | 1 | 0
Oc1ccc(C2C[C@H]3CC[C@@H]2C3)cc1O (some centres undefined) | 0 | 0 | 31 | 3
Cc1ccc(C2C(C(=O)c3cc4ccccc4o3)=C(O)C(=O)N2c2cc(C)on2)cc1 (centres undefined) | -8 | 22* | 9 | -1
CCCNC(=O)C(Cc1cccc(C#N)c1)NC(=O)c1ccc(C#N)cc1 (centres undefined) | 2 | -2 | 0 | 0
CCCCn1c(N)c(N(CC)C(=O)c2cccc(S(=O)(=O)N3CCN(C)CC3)c2)c(=O)[nH]c1=O | -9 | -3 | -3 | -2
CC1Cc2ccccc2N1C(=S)NC(=O)c1cccc(Br)c1 (centres undefined) | 8 | 1 | 69* | 1
COc1ccccc1CN(Cc1nc2ccccc2c(=O)[nH]1)S(=O)(=O)c1ccc2ccccc2c1 | -16 | 7 | 58* | 4
CCOc1cccc(-c2nn3c(-c4ccco4)nnc3s2)c1 | -4 | -5 | 64* | 0
CCC(C)c1ccc(N(CC(=O)NC(C)(C)C)C(=O)CNC(=O)c2cccs2)cc1 (centres undefined) | -1 | 9 | 3 | 4
O=C(CCc1ccccc1)Nc1nnc(-c2ccc3c(c2)OCCO3)o1 | -6 | 4 | 8 | 2
CSc1ncccc1C(=O)NNc1cc(Cl)ccc1Cl | -4 | -2 | 1 | 2
O=C(CCC(=O)N1CCOc2ccccc21)NCCCN1CCN(Cc2ccccc2)CC1 | 2 | -2 | -5 | 1
O=c1[nH]n(CC2COC3(CCCCC3)O2)c(=O)c2ccccc12 (centres undefined) | 1 | 2 | 52* | 2
Cc1ccccc1NC(=O)c1cnc2ccccn2c1=O | 6 | -3 | -14 | 0
COc1ccc(O)c(/C=N/Nc2nc(C)cc(-c3ccccc3)n2)c1 | -6 | 1 | 66* | 2
COc1ccc(CCCC(=O)N/N=C/c2cccc(OC)c2O)cc1C | -5 | 17* | 53* | 0
O=C(O)CSc1nnc(COc2ccccc2)n1-c1ccccc1 | 1 | -4 | 4 | -3
CCn1c(CSc2nc3ccccc3s2)nnc1SCC(=O)c1ccc(O)c(O)c1 | 3 | 3 | 62* | 3
Cc1ccc(-c2nc3c(Cl)cc(Cl)cc3c(=O)n2O)cc1 | 1 | 17* | 7 | 1
O=C(NC(=S)Nc1ccccc1N1CCCC1)c1ccc(-c2cccc([N+](=O)[O-])c2)o1 | -5 | 0 | 30 | -2
O=C(CC(C(=O)c1ccccc1)c1ccccc1)c1ccccc1 (centres undefined) | 9 | x | 56* | x
COc1ccc(C(C(=O)NC2CCCCC2)N(C(=O)c2ccco2)c2ccccc2C(C)=O)cc1 (centres undefined) | -1 | -2 | 1 | 2
SMILES | ATG4B inhibitor | PP1 inh | H9c2 protect | PP5 primary
Cc1cc(C)cc(C(=O)Nc2ccc(NC(=O)c3cccs3)cc2)c1 | -3 | 1 | 49* | 2
COc1ccc(CCC(=O)OCC(=O)N2CCN(S(=O)(=O)c3ccc(C)cc3C)CC2)cc1 | -1 | -3 | 0 | 1
COCc1cc(C)n(CC(=O)Nc2ccc(N3CCOCC3)cc2)c(=O)c1C#N | 3 | -6 | -2 | 2
O=C(c1cccc(Cl)c1)C1CCCN(S(=O)(=O)c2ccccc2)C1 (centres undefined) | 21 | 1 | -10 | 4
CC(C)(C)C(=O)Nc1ccc(C(=O)N/N=C/c2ccccc2OC(=O)c2ccccc2)cc1 | 0 | 3 | 52* | 3
CCOc1ccc(-n2c(SCC(=O)Nc3ccc(Br)cc3)nc3n[nH]c(C)c3c2=N)cc1 | 1 | 17* | 4 | 3
Cc1ccc(C(=O)Nc2nc3ccccc3n2CCN2CCCC2)cc1 | -7 | -4 | 4 | 2
CN(C)c1ccc(C(C(=O)NCC2CCCO2)N(Cc2ccco2)C(=O)c2snc(C(N)=O)c2N)cc1 (centres undefined) | 2 | -4 | 52* | -2
CC1(C)CC(=O)c2c(oc3cc(O)c(O)cc23)C1 | 9 | -4 | 90* | 4

Bioassay records (PubChem BioAssay)
